Among all 330,000 compounds or so, about 4,900 (1.5%) were called active.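 Rule for the calls: active = inhibition above about 50% at the single test dose (limit read from the data); inactive = the rest.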 What follows is part of a selection rich in actives, with near analogues and random picks from the rest.
Biological target: Sentrin-specific protease 7 (Homo sapiens) (UniProt Q9BQF6)
Experiment: SENP7 protease inhibitors, primary screen, biochemical, luminescence, uHTS (AID 434973);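 note: plate controls were DMSO with enzyme for no effect and no enzyme buffer wells for full effect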
Conditions: recombinant SENP7, Z-RLRGG-aminoluciferin luminescence, 40 min; at 5 µM; stronger effect = higher value

Compound | inhibition
COc1ccc(-c2[nH]nc(-c3ccccc3)c2-c2nc3ccccc3[nH]2)cc1 | 1.53% (inactive)
Cc1ccc(NC(=O)c2ccccn2)cc1S(=O)(=O)N1CCOCC1 | -1.52% (inactive)
COc1ccc(C2CC(=O)C=C(NCC3CCCO3)C2)cc1 (stereo not drawn) | 5.59% (inactive)
CCOc1ccc(NC(=S)N2CCC(NC(=O)c3ccccc3)CC2)cc1 | -5.22% (inactive)
O=C(Nc1ccccc1F)c1ccc2c(c1)OCO2 | 67.5% (active)
Cc1ccc(NC(=O)NC(=O)c2ccccc2)cc1F | 23.1% (inactive)
COc1ccc(C(=O)Nc2cccc(S(C)(=O)=O)c2)cc1 | 0.473% (inactive)
Cc1nc(-c2ccc([N+](=O)[O-])cc2)c(-c2ccccc2)o1 | -7.84% (inactive)
Clc1ccc(-c2cc(-c3ccccn3)on2)c(Cl)c1 | 99.4% (active)
COc1cc(/C=C(\C#N)c2nc3ccccc3[nH]2)ccc1O | 93.7% (active)
CC(C)c1ccc(S(=O)(=O)N2CCC3(CC2)OCCO3)cc1 | 3.85% (inactive)
CSCCC1NC2(C(=O)Nc3ccc(Cl)cc32)[C@@H]2C(=O)N(C3CCCC3)C(=O)[C@H]12 (stereo partly drawn) | 10.2% (inactive)
FC(F)(F)c1ccnc(Oc2ccc(C3=NCCS3)cc2)c1 | 67.2% (active)
CC(C)c1ccc(C2C(C#N)=C(N)Oc3c2oc(CO)cc3=O)cc1 (stereo not drawn) | 3.37% (inactive)
O=C1CC2(CCCC2)C(=O)N1CN1CCN(S(=O)(=O)c2ccc(F)cc2F)CC1 | -8.48% (inactive)
CN(C)c1nnnn1-c1ccc(Cl)cc1 | -4.93% (inactive)
CCC(C)C(NC(=O)C1CCC(=O)N1C(=O)OCc1ccccc1)C(=O)NC(C(=O)N1CCCC1C(N)=O)C(C)CC (stereo not drawn) | -7.38% (inactive)
Cc1nn(C)cc1C(=O)c1ccccc1 | 7.95% (inactive)
O=C(Nc1cccc(NC(=O)c2ccccc2[N+](=O)[O-])c1)c1ccccc1Cl | 6.18% (inactive)
O=C(/C=C/c1ccco1)Nc1ccc(Oc2ccccc2)cc1 | 63.9% (active)
CCCCN1Cc2c(nc3cc(-c4ccccc4)[nH]n3c2=O)C1=O | -4.67% (inactive)
Cc1cccc(NC(=O)c2ccc3nsnc3c2)c1C | 2.56% (inactive)
O=C(COC(=O)/C=C/c1cccc(Cl)c1)NCc1cccs1 | 15% (inactive)
Cn1c(NC(=O)c2ccccc2)nc2ccccc21 | 77.2% (active)
Cn1cccc1C(=O)OCC(=O)NCCc1ccccc1 | -5.93% (inactive)

Compound | inhibition
Cc1ccc(NC(=O)Nc2nnc(-c3ccncc3)s2)cc1 | -3.06% (inactive)
COc1ccc(C(C)NC(=O)C2CCCC2)cc1 (stereo not drawn) | 1.04% (inactive)
COc1ccc2nc(NC(=O)[C@@H]3CCCN3C(=O)c3cccs3)sc2c1 | -10% (inactive)
O=c1ccc2cc(S(=O)(=O)NCCCc3ccccc3)ccc2[nH]1 | 4.36% (inactive)
Cc1ccc(NC(=O)CN2CCc3ccccc3C2)cc1 | -5.44% (inactive)
CC1CCc2sc3nc(N4CCN(CCO)CC4)n4ncnc4c3c2C1 (stereo not drawn) | -6.6% (inactive)
CCOC(=O)c1ccc(Nc2cc(C)nc3nc(C)nn23)cc1 | 0.148% (inactive)
Cc1ccc(OCC(=O)N2CCN(S(=O)(=O)c3ccc(Cl)s3)CC2)cc1C | 8.22% (inactive)
COc1ccccc1N(CC(=O)N/N=C(\C)c1ccccc1O)S(=O)(=O)c1ccc(C)cc1 | 3.18% (inactive)
Cc1ccc2cc3cc(C(=O)N4CCCCCC4)oc3nc2c1 | 55.3% (active)
O=C(CN1C(=O)NC(Cc2ccccc2)(Cc2ccccc2)C1=O)NCC1CCCCC1 | -0.975% (inactive)
NC(=O)c1ccc(Nc2ccc3nonc3c2[N+](=O)[O-])cc1 | -0.507% (inactive)
Fc1ccc2nc(N3CCCCC3)sc2c1 | 85.3% (active)
Cc1cc(C(=O)N/N=C\C(Br)=C\c2ccccc2)c(C)o1 | 21.1% (inactive)
COc1ccc(C(=O)Nc2ccccc2C(=O)N/N=C/c2ccccc2OC)cc1 | 64.8% (active)
CCC(=O)NC(Nc1cc(C)ccn1)(C(F)(F)F)C(F)(F)F | 98.5% (active)
O=C(CC(NCCN1CCOCC1)C(=O)O)Nc1cccc(Cl)c1 (stereo not drawn) | 2.14% (inactive)
S=c1[nH]c(-c2cccs2)cn1-c1ccccc1 | -0.786% (inactive)
COc1ccccc1CN(C)C(=O)c1cc2ccccc2o1 | 6.76% (inactive)
COc1cc(OC)cc(-c2nc(=S)n3ccsc3n2)c1 | 0.18% (inactive)
CCOc1cc(/C=C/C(=O)OCC(=O)NCCN2C(=O)CSC2=O)ccc1OCC(C)C | 4.69% (inactive)
CSc1cccc(NC(=O)CSc2ccccc2)c1 | 4.87% (inactive)
CCn1cc(C(=O)N[C@@H](C)C(=O)NCCO)c(=O)c2cc3c(cc21)OCO3 | -6.11% (inactive)
CSc1ccc(/C=N/NC(=O)c2cccc(Cl)c2)cc1 | 96% (active)
CC(C)(C)n1nc2c(c1NC(=O)c1cc3ccccc3o1)CSC2 | 6.18% (inactive)

Compound | inhibition
Cn1nc(-c2ccccc2)c(-c2nc(-c3ccc(Cl)cc3)no2)c1Cl | 1.67% (inactive)
Clc1ccc(Nc2ccc3ccccc3n2)cc1 | 89.6% (active)
CC[C@]12c3[nH]c4cc(CCC(=O)N(C)C)ccc4c3CCN1C(=O)[C@@H](CC(=O)NCCCn1ccnc1)C[C@@H]2C(=O)N1CCN(C(=O)C2CC2)CC1 | -1.68% (inactive)
COCOc1cc(O)c(C(=O)/C=C/c2ccc(OCOC)c(OCOC)c2)c(OCOC)c1 | 6.61% (inactive)
CCCCSc1nnc(-c2ccc(C)cc2)o1 | 58.9% (active)
O=C(CSc1nnc(COc2ccc(Cl)cc2)n1Cc1ccco1)N1CCNC1=O | -0.0156% (inactive)
O=C(Nc1ccc(NC(=O)c2cccs2)cc1)c1ccc2ccccc2c1 | -6.64% (inactive)
Cc1noc(C)c1C(=O)NCCc1ccc(S(N)(=O)=O)cc1 | 10.1% (inactive)
CN1C(=O)c2cccc3c(N)ccc(c23)C1=O | -3.67% (inactive)
O=C(NC1CCCC1)C(c1ccccn1)N(C(=O)c1csnn1)C1CCCC1 (stereo not drawn) | 4.87% (inactive)
COc1ccc(/C(C)=N\NC(=O)c2ccc(-c3ccccc3)cc2)c(F)c1 | 3.63% (inactive)
COc1cccc(Nc2nc(N)c([N+](=O)[O-])c(NCc3ccco3)n2)c1 | 3.33% (inactive)
Cc1ccc(C(=O)C(=S)N2CCOCC2)cc1 | -2.91% (inactive)
CC(C)(C)c1ccc(C(=O)NCc2ccco2)cc1 | -16.4% (inactive)
O=c1onc(-c2c(F)cccc2F)n1-c1ccccc1Cl | -2.38% (inactive)
Cc1ccc(C(=O)N(CC(=O)NC2CCCC2)c2ccc(F)cc2)s1 | -4.07% (inactive)
CCOC(=O)c1ccc(Nc2cc3ccccc3c(=O)[nH]2)cc1 | 84.1% (active)
O=C(COC(=O)c1ccc(F)cc1)Nc1ccc2c(c1)OCO2 | -9.15% (inactive)
O=c1c2ccccc2ncn1/N=C/c1ccccc1 | 88.5% (active)
Cc1ccc(CN2CCN(Cc3ccccc3-c3ccco3)CC2CCO)o1 (stereo not drawn) | 4.02% (inactive)
COc1cccc(C(=O)Nc2nnc(S(=O)(=O)N(C)c3ccccc3)s2)c1 | 2.47% (inactive)
CCOc1ccc(N/C=C/C(=O)c2cc(OC)c(OC)c(OC)c2)cc1 | -14.5% (inactive)
Cc1ccc(OCC(=O)Nc2ccccc2Sc2ccc(Cl)cc2)c([N+](=O)[O-])n1 | 3.81% (inactive)
CSc1nnc2ccc(-c3ccc(C)cc3)nn12 | -16.3% (inactive)
Cc1cc(C)n2nc(C(=O)Oc3ccc4c(c3)OCO4)nc2n1 | 4.97% (inactive)

Compound | inhibition
CCCOc1ccc(C(=O)NCCc2ccccc2)cc1 | 78.1% (active)
CCCCCCc1cc2cc(-c3nnc(-c4ccccc4)o3)c(=O)oc2cc1O | -10.4% (inactive)
CCCc1ccc(OCCNC(=O)c2ccco2)cc1 | -0.541% (inactive)
Oc1ccc(N=Nc2nccs2)c(O)c1 | 74.3% (active)
COc1ccc2[nH]c(C(=O)Nc3ccccc3Cl)cc2c1 | 6.38% (inactive)
O=C(NCc1ccccn1)Nc1ccc(Cl)cc1 | 0.805% (inactive)
Cc1ccc(S(=O)(=O)N(C)C)cc1NC(=O)C(C)OC(=O)c1ccc2ccccc2n1 (stereo not drawn) | 6.08% (inactive)
CCC1CCCCN1C(=S)Nc1ccc(S(=O)(=O)Nc2ncccn2)cc1 (stereo not drawn) | -9.27% (inactive)
S=c1[nH]nc(-c2cc(-c3ccsc3)n[nH]2)n1-c1ccccc1 | 4.56% (inactive)
C=CCNC(=S)N1CCN(CCN=Cc2c(C)[nH]n(-c3ccc([N+](=O)[O-])cc3)c2=O)CC1 | 87.2% (active)
CCCC(CNC(=O)COC(=O)C1=NNC(=O)CC1)c1ccc(Cl)cc1Cl (stereo not drawn) | -4.17% (inactive)
CCN(CC)S(=O)(=O)c1ccc(C(=O)N2CCN(C3=NS(=O)(=O)c4ccccc43)CC2)cc1 | 0.565% (inactive)
CCCc1cc(=O)oc2c(C)c(OCC(=O)NCc3ccccn3)ccc12 | 12.3% (inactive)
COC(CNC(=O)c1ccc2c(c1)ncn2-c1cc(C)cc(C)c1)OC | -3.05% (inactive)
COc1ccc(NC(=O)C2COc3ccccc3O2)cc1 (stereo not drawn) | -20.8% (inactive)
Cc1nn(C(C)(C)C)c(OC(=O)CC(C)C)c1S(=O)(=O)c1ccccc1 | 4.96% (inactive)
C[C@@H](NC(=O)OC(C)(C)C)c1nnc(S(=O)(=O)Cc2ccccc2)o1 | -2.96% (inactive)
CC(NCc1ccccc1OC1CCCC1)c1ccccc1 (stereo not drawn) | 8.44% (inactive)
CC1=C(C)CC(C(=O)NC(C)CCc2ccccc2)C(C(=O)O)C1 (stereo not drawn) | 4.76% (inactive)
Cc1nn(-c2ccccc2)c2c1c(C)c(CCC(=O)NCC1CCCO1)c(=O)n2C (stereo not drawn) | -0.922% (inactive)
CCOC(=O)N1CCN(C(=O)COc2ccc3oc4c(c3c2)CCCC4)CC1 | -3.39% (inactive)
CCCCCc1ccc(-c2ccc(C(=O)O)cc2)nc1 | 92.8% (active)
COC(=O)c1ccc(S(=O)(=O)N(CCO)Cc2ccccc2)n1C | 1.52% (inactive)
